Screening data deposited in PubChem by National Center for Advancing Translational Sciences (NCATS).
Shiga toxin inh: inhibitors of Shiga toxin in Vero cells; Vero cells, Shiga toxin protein synthesis inhibition reporter; 290,000 compounds, 9.2% hits; inhibition, % at 38.7 µM; in the data active = inhibition mostly above about 28%, no sharp cut-off; inactive = mostly below about 43%
CHX counter: affects cycloheximide protein synthesis inhibition readout, counter-screen | cell reporter, cycloheximide protein synthesis inhibition counterscreen | max response, % | 300,000 compounds, 12% hits; in the data active = max response mostly above about 13%, no sharp cut-off; inactive = mostly below about 14%; note: read at 38.3 µM for the half of the compounds with a filed dose
HCV inh: blocks hepatitis C virus. Huh7.5.1 HCVcc-Cre infection, luciferase reporter, 44 h. Potency, µM (titrated, usually from 41.8 µM), most hits filed as inhibitors. 340,000 compounds, 3.4% hits. AID 651820
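1,000 cells/well; 4 h culture; + compound; + HCVcc-Cre (~0.5 moi); 44 h; luciferase substrate, RT 15 min; read 15 sec.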
Pf growth 48h: inhibits P. falciparum growth in the first generation, 48 h; P. falciparum luciferase growth in erythrocytes, 48 h; AID 504832; Potency, µM (series often up to 28.7 µM), actives largely listed as inhibitors; 310,000 compounds, 5.9% hits
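Luciferase-expressing parasites in RBCs, 2% Hct / 0.1% parasitemia final; RPMI 1640 + 0.5% Albumax; 37 C, 5% CO2, one generation; luminescence read-out, lower signal = inhibition.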
Pf growth 96h: P. falciparum growth inhibition at 96 hour, primary screen for plastid delayed-death inhibitors; P. falciparum luciferase reporter growth, 96 h; 320,000 compounds, 6.9% hits; Potency, µM (titrated, usually from 28.7 µM), usual class: inhibitors
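Readout is luminescence from an integrated firefly luciferase in P. falciparum. Red cells, 2% hematocrit and 0.05% parasitemia final, were cultured with compound through two parasite generations (96 hours) at 37 C, 5% CO2.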
AMA1 RON2 block: disrupts binding of P. falciparum AMA1 to RON2 | AlphaScreen AMA1-biotinylated RON2 peptide binding | 360,000 compounds, 0.2% hits | AID 720542 | Potency, µM (series often up to 58.2 µM), usual class: inhibitors; note: nearly all actives have a fitted effect of over 45% in size
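AMA1 (3D7) with his tag at 25 nM final met compounds first, then biotinylated RON2 peptide at 25 nM; detection used donor plus acceptor beads, 10 µg/mL apiece, read by AlphaScreen after 30 min at room temperature.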
Large screens that a line does not name were inactive; ! = a repeat was not active. This is a sample that favours compounds with a hit; in the whole collection about 21% have one here. Unless noted, calls come from the whole dose curve; as a rule, active = well fitted curve in the direction sought with a large enough effect; inconclusive = small, poorly fitted or top-dose-only effect, or another doubt; inactive = no such curve, though single readings can be large; an effect the other way counts as inactive or inconclusive.

COC(=O)c1ccc(NC(=S)N2CCN(C(=O)c3ccco3)CC2)cc1	none
O=C1/C(=N\S(=O)(=O)c2cccs2)C([n+]2ccc(CCCc3ccccc3)cc2)=C([O-])c2ccccc21	HCV inh inconclusive, Pf growth 48h 0.37µM, Pf growth 96h 1.04µM
CC(C)=CCCC(C)CN1CCC(N2CCC(C(=O)N3CCOCC3)CC2)CC1 (configuration not stated)	HCV inh 0.89µM, Pf growth 48h inconclusive
CCc1ccc(NC(=O)C(=O)N/N=C(\C)CC(=O)NCc2ccc(Cl)cc2)cc1	none
CC(=O)N1c2ccccc2C(C)(c2ccccc2)CC1(C)C (configuration not stated)	Pf growth 48h 9.3µM (no result: Pf growth 96h)
Cc1ccc(S(=O)(=O)Nc2cccc(S(=O)(=O)Nc3ccccc3C(=O)O)c2)c(C)c1	none (no result: Shiga toxin inh, CHX counter, Pf growth 48h, Pf growth 96h)
COc1ccc(N/C=C/C(=O)c2cc(OC)c(OC)c(OC)c2)cc1	CHX counter 17 (no result: Shiga toxin inh)
CCN(c1ccc(OC)cc1)S(=O)(=O)N1CCCC(C(=O)NCc2ccc(OC(C)C)cc2)C1 (configuration not stated)	none (no result: Shiga toxin inh, CHX counter, HCV inh, Pf growth 48h, Pf growth 96h)
CSc1nc(-c2ccc(C)cc2)nc(C(Cl)Cl)n1	HCV inh 3.2µM
O=C(C1=C[C@H](c2ccc3c(c2)OCO3)C[C@H](OCCCCO)O1)N1CCN(Cc2ccc3c(c2)OCO3)CC1	Pf growth 48h inconclusive, Pf growth 96h inconclusive
COC(=O)c1sc2nc(N3CCCCC3)c3c(c2c1N)CCCC3	HCV inh 13µM, Pf growth 96h inconclusive (no result: Pf growth 48h)
Cc1ccc2nc3c(cc2c1)CN(Cc1ccco1)C(=NCC1CCCO1)S3 (configuration not stated)	Pf growth 48h inconclusive, Pf growth 96h inconclusive
COc1ccc(-c2cc(C(=O)Nc3ccc(OC)c(OC)c3)[nH]n2)c(C)c1	none (no result: Shiga toxin inh, CHX counter, HCV inh, Pf growth 48h, Pf growth 96h)
N#Cc1c(-c2ccccc2)nc(SCC(=O)Nc2ccccc2)[nH]c1=O	none
COc1ccc(CC(=O)N(CC2CCCO2)c2nc3ccccc3s2)cc1 (configuration not stated)	CHX counter 27, Pf growth 96h inconclusive
O=C(CCc1ccccc1)Nc1cc(Cl)ccc1O	HCV inh inconclusive, Pf growth 48h 10µM, Pf growth 96h inconclusive
Cc1ccc(OC(=O)C2CSC3(C)CCC(=O)N23)c(Br)c1 (configuration not stated)	Pf growth 96h 5.9µM (no result: Shiga toxin inh, CHX counter)
Cc1ccc(-c2nc(NCCN(C)C)c3ccccc3n2)cc1	CHX counter 18.2, Pf growth 48h inconclusive
CCCC[C@]12Cc3ccccc3C(O1)c1c(c3ccccc3oc1=O)O2	Pf growth 96h inconclusive (no result: HCV inh, AMA1 RON2 block)
Cc1csc(SCCN2C(=O)c3ccccc3C2=O)n1	Shiga toxin inh 102, CHX counter 40, Pf growth 96h inconclusive
O=C(Nc1ccccc1N1CCCC1)c1cccc(Cl)c1Cl	none
CCCOc1ccc(CC2CCC(=O)NC2=O)cc1 (configuration not stated)	none
CCOc1ccc(-c2noc(CCC(=O)NCCc3ccccc3)n2)cc1OC	Pf growth 96h inconclusive
CN(C)CCn1c2ccccc2c2nc3ccc([N+](=O)[O-])cc3cc21	Shiga toxin inh 39, CHX counter 16, Pf growth 48h 1.9µM, Pf growth 96h inconclusive
CCOc1ccccc1NC(=O)c1nnn(CC(=O)Nc2ccc3c(c2)OCO3)c1N	none
COc1ccc(NC(=S)N2CCN(S(=O)(=O)c3ccc(F)cc3)CC2)cc1OC	Pf growth 48h inconclusive
Cc1ccc(C(=O)CSc2nnnn2-c2ccccc2)o1	Shiga toxin inh 49
Cc1ccc(S(=O)(=O)N(CC(O)CN(C)C)c2ccccc2)cc1 (configuration not stated)	Pf growth 96h 2.6µM
CCCC(=O)N1CCC1(C)C(=O)Nc1ccc2c(c1)OCCO2 (configuration not stated)	none (no result: Shiga toxin inh, CHX counter, HCV inh, Pf growth 48h, Pf growth 96h)
CO[C@H]1C=CO[C@@]2(C)Oc3c(C)c(O)c4c(O)c(c(C=NN5CCN(C6CCCC6)CC5)c(O)c4c3C2=O)NC(=O)C(C)=CC=C[C@H](C)[C@H](O)[C@@H](C)[C@@H](O)[C@@H](C)[C@H](OC(C)=O)[C@@H]1C	none (no result: HCV inh, Pf growth 48h, Pf growth 96h, AMA1 RON2 block)
CC(=O)N1CC(=O)N=C1SCC(=O)Nc1nc(-c2ccccc2)c(-c2ccccc2)s1	HCV inh inconclusive, Pf growth 48h 15µM, Pf growth 96h inconclusive
COc1cc(OC)nc(Oc2cc(/C=N/O)ccc2OC)n1	none
O=C(N/N=C/c1sc2ccccc2c1O)c1cccc2ccccc12	CHX counter 25.0, HCV inh 1.78µM, Pf growth 48h inconclusive
C/C(=N\NC(=O)c1ccc(C)cc1C)c1ccc2c(c1)OCO2	Shiga toxin inh 67, CHX counter 26, Pf growth 48h 10µM, Pf growth 96h 3.7µM
CN1CCN(CC(=O)N2c3ccccc3C(C)(c3ccccc3)CC2(C)C)CC1 (configuration not stated)	HCV inh inconclusive, Pf growth 48h inconclusive, Pf growth 96h 10µM
CC(C)(CC(=O)O)CC(=O)N1CCN(c2nc3cc(Cl)ccc3s2)CC1	none
CCCCC(=O)Nc1cc2nn(-c3ccc(OC)cc3)nc2cc1C	HCV inh inconclusive (no result: Pf growth 48h)
O=C(Nc1cccnc1)c1ccc(Cl)c(S(=O)(=O)N2CCCCC2)c1	HCV inh inconclusive, Pf growth 96h inconclusive
COc1ccccc1NC(=O)C1CCN(C(=O)NCc2ccccc2)CC1	none
O=C(CCCN1C(=O)c2ccccc2C1=O)N1CCCCC1	Pf growth 96h 5.22µM
CCOC(=O)C1=C[C@@H](C(C)(C)C)N(S(=O)(=O)c2ccccc2C)[C@H]1c1ccc(Cl)cc1	none (no result: Shiga toxin inh, CHX counter, HCV inh, Pf growth 48h, Pf growth 96h)
Cc1cc(-c2ccc(N=Nc3c(S(=O)(=O)O)cc4cc(S(=O)(=O)O)cc(N)c4c3O)c(C)c2)ccc1N=Nc1c(S(=O)(=O)O)cc2cc(S(=O)(=O)O)cc(N)c2c1O	HCV inh inconclusive, Pf growth 48h 6.57µM, Pf growth 96h 9.53µM (no result: Shiga toxin inh, CHX counter, AMA1 RON2 block)
CCN(CC)CCC(c1cc(OC)c(OC)c(OC)c1)c1c(OC)cc(OC)c2c1OC(=O)CC2c1ccc(N(C)C)cc1 (configuration not stated)	none (no result: HCV inh, Pf growth 48h, Pf growth 96h, AMA1 RON2 block)
O=C(OCc1ccccc1)N1CCC2CC1c1cc(/C=C/CCCSc3ncccn3)ccc12 (configuration not stated)	none (no result: Shiga toxin inh, CHX counter, HCV inh, Pf growth 48h, Pf growth 96h)
CN1C(C)(C)CC(O)(C(=O)O)CC1(C)C	none (no result: Shiga toxin inh, CHX counter, HCV inh, Pf growth 48h, Pf growth 96h)
O=C(O)CNS(=O)(=O)c1ccc(C2CCCCC2)cc1	Pf growth 96h 0.47µM
FC(F)(F)c1ccc(N2CCN(c3cc(-c4ccccc4)nc4ncnn34)CC2)nc1	HCV inh 8.9µM, Pf growth 48h inconclusive
CCCc1cc(C(=O)Nc2ccc(C(=O)c3ccccc3)cc2)n(C)n1	HCV inh 16µM, Pf growth 48h inconclusive, Pf growth 96h inconclusive
CCC/C=C1/CCCOC(C(=O)NCCOC)(C(F)(F)F)C1 (configuration not stated)	none (no result: HCV inh, Pf growth 48h, Pf growth 96h, AMA1 RON2 block)
CCOC(=O)C1CCCN(C(=O)Cn2c(=O)c3cccn3c3cccnc32)C1 (configuration not stated)	HCV inh inconclusive, Pf growth 96h 10µM
O=C(CCc1ccccc1)Nc1cccnc1Cl	CHX counter 18
COC(=O)[C@@]1(Cc2ccc(OC)cc2)[C@H]2c3cc(C(=O)N4CCCC4)n(CCc4c[nH]c5ccc(O)cc45)c3C[C@H]2CN1C(=O)c1ccccc1	Pf growth 48h 1µM, Pf growth 96h 2.1µM (no result: AMA1 RON2 block)
Cc1ccc(Cl)c(OC(=O)Cn2cnc3c2c(=O)n(C)c(=O)n3C)c1	Pf growth 48h inconclusive
CCc1ccccc1NNC(=O)c1cc(C)on1	none
COc1ccc(-c2cc(=O)oc3cc(OC(C)C(=O)NCc4ccccn4)ccc23)cc1 (configuration not stated)	HCV inh inconclusive, Pf growth 48h inconclusive, Pf growth 96h inconclusive
Cc1ccc(S(=O)(=O)c2c(N)n(Cc3ccco3)c3nc4ccccc4nc23)cc1	HCV inh inconclusive, Pf growth 48h inconclusive, Pf growth 96h 10µM
O=C(CN1C(=O)NC2(CCCc3ccccc32)C1=O)NCC(F)(F)F (configuration not stated)	none
